Source: PubChem BioAssay (National Center for Advancing Translational Sciences (NCATS))
Abeta yeast res: restores growth of yeast expressing A-beta42 peptide | yeast expressing A-beta42, growth rescue, OD600, 48 h; response scale: 0% DMSO, 100% iron-clioquinol control | Potency, µM (highest dose often 46.1 µM), hits mostly activators | 0.063% of 410,000 active; further: nearly all actives have a fitted effect of over 55% in size
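Yeast growth medium received pinned compounds, then yeast cells expressing toxic A-beta were added; plates incubated at 30 C for 48 hr. Growth read as absorbance at 600 nm, normalized to DMSO and equimolar FeCl3 plus clioquinol controls.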
FUS yeast rescue: suppressors of FUS proteinopathy in yeast; 0.24% of 390,000 active; Potency, µM (top dose mostly 76.6 µM), hits mostly activators; S. cerevisiae FUS-expressing, growth rescue, OD600, 24 h;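 further: plate controls were DMSO vehicle for no effect and reference control for full effect; nearly all actives have a fitted effect of over 55% in size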
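S. cerevisiae expressing FUS from galactose induction served as the toxicity model. Growth after 24hr at 30C, read as absorbance at 600 nm, indicates suppression of toxicity; compounds dosed at several concentrations.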
TDP-43 yeast inh: inhibitors of TDP-43 toxicity in yeast | TDP-43 expressing yeast growth rescue, BacTiter-Glo, 24 h | Potency, µM (doses to about 46.1 µM), without a hit: at the highest dose growth rescue (activation), usual class: activators | 1.8% of 410,000 active | AID 652104; further: % of control where 0% means no effect; nearly all actives have a fitted effect of over 50% in size
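Readout is BacTiter-Glo luminescence of cell growth, so inhibitors register as activators. TDP-43-expressing yeast at OD600=0.02 in galactose medium, after raffinose pregrowth to mid-log, were incubated with compound for 24 hr at 30 deg C.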
aSyn yeast inh: inhibitors of alpha-synuclein toxicity in yeast | Yeast expressing alpha-synuclein, growth rescue, BacTiter-Glo, 24 h | Potency, µM (top dose mostly 46.1 µM), for inactives: top-dose growth rescue (activation), actives largely listed as activators | 0.14% of 370,000 active | AID 652106; further: % of control where 0% means no effect; nearly all actives have a fitted effect of over 65% in size
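Galactose-induced alpha-syn yeast (OD600=0.02, raffinose-pregrown) + pinned cpd, 24 hr, 30 deg C; growth by BacTiter-Glo luminescence. Growth restoration scores as activation.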
Numbers without * were called inactive; i = inactive; ? = inconclusive; / = no result given; [ ] = another dose, or the depositor's remark. The list is not random: actives were taken first. Their share in the collection is about 2.1%. The call rests on the fitted dose curve; in most records, active means well fitted curve in the direction sought with a large enough effect; inconclusive means small, poorly fitted or top-dose-only effect, or another doubt; inactive means no such curve, though single readings can be large; an effect the other way counts as inactive or inconclusive. Potency means the concentration at half of the fitted maximal effect.

SMILES | Abeta yeast res | FUS yeast rescue | TDP-43 yeast inh | aSyn yeast inh
COc1ccc(Cl)cc1-c1cc(C(=O)NCC2CCCCC2)[nH]n1 | i | i | ? | -1%
Cc1ccc2cccc(NC(=O)c3cccc4c(Cl)cccc34)c2n1 | i | i | 8% | -2%
Cc1nn(CC(=O)Nc2cccc(C(F)(F)F)c2)c(=O)c2cccn12 | i | i | 1% | 6.3µM*
COC(=O)[C@]12C[C@H](CC(=O)NCc3ccc(OC)c(OC)c3)C(=O)N(Cc3cccc4ccccc34)C1=C[C@H](C1CCCC1)O[C@@H]2C | / | 13µM* | / | /
C=CCNc1nc(NCc2ccccc2)nc(OCC)n1 | i | i | 11% | -4%
CCc1nc2ccc(C(=O)Nc3cc(-c4ccccc4)ccc3OC)cn2c1N(CC)Cc1cccc(Br)c1 | i | ? | 16µM* | 0%
COc1ccc(/C(O)=C/C(=O)C(=O)NNC(=O)C(O)(c2ccccc2)c2ccccc2)cc1 | i | 28µM* | 2% | 8%
Cc1cc(/C=N/NC(N)=S)c(C)n1-c1ccc(Cl)c(Cl)c1 | ? | i | 18µM* | 11%
Nn1c(SCC(=O)Nc2ccccc2F)nnc1-c1cccnc1 | ? | i | 0% | 3%
CCN(CC)C(=O)n1c(Cc2ccccc2)nc2ccccc21 | i | i | 15% | 7%
CN(Cc1ccccc1)Cc1nc2c(c(=O)n(C)c(=O)n2C)n1CCCc1ccccc1 | i | i | -14% | 0%
Cc1ccc(Sc2cnccc2C#N)cc1 | i | i | 13µM* | -3%
COc1cc(-c2cc3nc(NCCOc4ccccc4)ccn3n2)cc(OC)c1OC | i | ? | 32µM* | -1%
COCc1cc(=O)n2[nH]c(C)cc2n1 | i | i | 5% | 5%
COc1ccc([C@@H]2[C@@H]3C(=O)N(C(C)(C)C)C(=O)[C@@H]3[C@]3(Cc4ccc(Cl)cc4)C(=O)N(c4cccc(Br)c4)C(=O)N23)cc1 | i | i | -5% | -1%
CN1/C(=C\C(=O)c2ccco2)C(C)(C)c2ccccc21 | i | i | -61% | -35%
CCCNS(=O)(=O)c1ccc(OCC(=O)OC)cc1 | i | i | -3% | 1%
O=C(Cn1nnc(-c2ccc(Cl)cc2)n1)NC1CCS(=O)(=O)C1 (configuration not stated) | i | i | 10% | 0%[1.84 µM]
COc1ccc(NC(=O)c2cccc3c(-c4cccnc4)coc23)cc1 | i | i | 10µM* | 12%
N#Cc1cnc(SCC(=O)c2ccccc2)nc1N | i | i | 21% | 0%
CC1Oc2ccccc2N(Cc2ccccc2Cl)C1=O (configuration not stated) | i | i | 19% | 9%
O=C(CNc1cccc2ccccc12)N/N=C/c1ccc([N+](=O)[O-])o1 | i | i | 20µM* | 19%
CN=c1scc(-c2ccc(OC)cc2)n1/N=C(\C)c1cccnc1 | i | i | 14µM* | -11%
CC1(C)CC(N2CCN(CCO)CC2)=CC(=S)N1 | i | i | ? | 18µM*
O=C(c1c[nH]c(C(=O)C(Cl)(Cl)Cl)c1)c1ccccc1F | i | i | 10µM* | -3%
SMILES | Abeta yeast res | FUS yeast rescue | TDP-43 yeast inh | aSyn yeast inh
COC(=O)Cn1c(SCCOc2ccccc2Cl)nc2ccccc21 | i | i | 28µM* | /
Cc1ccc(OCc2cc(C(=O)N3CCC(C(O)C(C)C)CC3)no2)cc1C (configuration not stated) | i | ? | 16µM* | 12%
O=S(=O)(Nc1ccc2oc3c(c2c1)CCCC3)c1cc(Cl)ccc1Cl | ? | i | 35µM* | /
CCc1nnc(NC(=O)CCC(=O)Nc2ccccc2)s1 | i | i | 15% | -4%
CN(Cc1ccccc1)C(=O)c1nc[nH]c1C(=O)N1CCN(C(=O)OC(C)(C)C)CC1 | i | i | 19% | 0%
CCC(C)NC(=O)c1cc(-c2ccccc2O)on1 (configuration not stated) | i | i | 20% | -1%
O=C(O)C1C2C=CC3(CN(Cc4ccco4)C(=O)C13)O2 (configuration not stated) | i | i | 17% | -2%
Cn1c(=O)c2c(ncn2CC(=O)OCC(=O)NCc2ccc(F)cc2)n(C)c1=O | i | i | 18% | 1%
Cc1ccc(-n2c(C)cc(C(=O)CSc3nncs3)c2C)cc1 | i | i | 22µM* | -20%
Cc1ccc(S(=O)(=O)N/N=C\c2ccc(Cl)c([N+](=O)[O-])c2)cc1 | i | i | -2% | -9%
C#CCOc1c(Cl)cc(/C=C2/C(=O)ON=C2C)cc1OCC | i | i | 18µM* | 5%
CCC(=O)OC1(C)C(=O)C=C2C=C(C3CC3)OC=C2C1=O (configuration not stated) | i | i | ? | -11%
Fc1ccc(-c2csc(-c3ccncc3)n2)cc1 | i | i | 13µM* | 3%
Cn1cc(Br)c(C(=O)NN2C(=O)C3C(C2=O)C2C=CC3C23CC3)n1 (configuration not stated) | i | i | 14% | 3%
Cc1cccc(C)c1N1C(=O)CC(N2CCN(S(=O)(=O)c3ccccc3F)CC2)C1=O (configuration not stated) | i | i | 20% | 1%
O=C(CSc1c[nH]c2ccccc12)NCc1ccc2c(c1)OCO2 | i | i | 20% | -1%
CCCOc1ccc(N2C(=O)CC(N3CCN(c4ccccc4OC)CC3)C2=O)cc1 (configuration not stated) | i | i | 25µM* | ?
Cc1ccc(Cl)cc1NC(=O)Cn1c(=O)c(CNc2ccccc2)cc2cc3c(cc21)OCCO3 | i | 28µM* | -19% | 3%
